Screening data deposited in PubChem BioAssay by several laboratories.
CCHF vOTU inh = blocks the CCHF virus ovarian tumor domain protease | CCHFV vOTU protease, Pep-AMC fluorescence | inhibition, % at 11.5 µM | 370,000 tested, 0.55% active | AID 651958; note: 0% = vehicle wells with enzyme and 100% = no enzyme wells
RecA intein inh = Mtb RecA intein splicing inhibition. P9WHJ3. inhibition, % (concentration not given with the values). 290,000 tested, 0.75% active. cell-free RecA intein splicing, fluorescence; in the data active = inhibition above about 30%;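 note: 0% = vehicle wells and 100% = reference inhibitor control wells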
FBA Mtb inh = inhibits M. tuberculosis FBA enzyme; purified M. tuberculosis FBA, fluorescence read-out; 360,000 tested, 2.3% active; P9WQA3; inhibition, % at 1 µM; in the data active = inhibition above about 27%;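 note: 0% = vehicle and 100% = reference inhibitor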
GDH-TPI counter = GDH-TPI coupled enzyme inhibition counter-screen. GDH-TPI coupled enzyme counterscreen, NADH absorbance. inhibition, % at 4.8 µM. 360,000 tested, 1.2% active;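 note: 0% = DMSO wells and 100% = wells lacking the enzyme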
GFP chromophore = counter-screen GFP chromophore formation inhibition; shares compounds with RecA intein inh; cell-free GFP chromophore formation, fluorescence; EC50, µM; 2,100 tested, 83% active; AID 434968; call rule not given here
Starred values were filed as active, the others as inactive; . = not tested or not shown. A selection: hits, their analogues and other compounds. The true share with any hit is near 4.2%. Cut-off read from the data, not from the text of the source, unless noted: active = inhibition above about 30%; inactive = the rest.

SMILES	CCHF vOTU inh	RecA intein inh	FBA Mtb inh	GDH-TPI counter	GFP chromophore
CCSc1nnc(NC(=O)c2nc(S(=O)(=O)Cc3ccc(F)cc3)ncc2Cl)s1	7	85*	2	3	21*
CCCc1nn(C)c2c1C(c1ccncc1)C(C#N)=C(N)O2 (centres undefined)	1	64*	0	4	30*
COc1ccc(/C=C/C(=O)c2ccccc2)cc1COc1ccc(F)cc1	12	41*	-2	26	>38
Fc1ccc(-[n+]2nc(Nc3ccccc3)sc2-c2c3ccccc3cc3ccccc23)cc1	-2	49*	-3	9	16*
COc1c(N)c2c(c([N+](=O)[O-])c1OC)C(=O)OC2	-6	.	-3	-1	.
CC1(C)Cc2c(sc3nc[nH]c(=O)c23)CO1	1	-4	3	9	.
O=C(CSc1nnc(Cc2ccccc2)o1)Nc1cccc(F)c1	14	43*	0	12	>38
CCOC(=O)CN1C(=O)N[C@@H](c2cccc(C(F)(F)F)c2)C(C(C)=O)=C1C	.	35*	0	11	>38
Cc1nc2ccccc2c2c1C(=O)N(Cc1cccnc1)C2=O	5	54*	-1	1	0.81*
CCCCOP(=O)(OCCCC)C1(NS(=O)(=O)c2ccccc2)C=CC(=O)c2ccccc21 (centres undefined)	20	88*	-1	14	5*
CCOC(=O)c1[nH]c2cc3c(cc2c1NC(=O)CN1CCCCC1C)OCO3 (centres undefined)	.	2	.	.	.
CN1CCc2cc3c(c4c2C1Cc1ccccc1-4)OCO3 (centres undefined)	23	55*	-2	10	0.87*
CCc1cc2c(=O)c(-c3nc4ccccc4n3C)c(C)oc2c(CN2CCOCC2)c1O	16	-4	7	22	.
CC(C)c1nnc(NC(=O)c2nc(S(=O)(=O)Cc3ccc(F)cc3)ncc2Cl)s1	1	82*	-2	3	16*
CCOC(=O)c1ccc[n+](CC(=O)c2ccc(NC(=O)c3ccccc3)cc2)c1	10	0	0	3	.
O=C(Nc1ccccc1C(=O)Nc1ccncc1)c1ccccc1	12	-1	3	-4	.
Cc1ccsc1C(=O)N(C)CC(=O)N(CC(C)C)c1c(N)n(CC(C)C)c(=O)[nH]c1=O	-10	-2	15	9	.
Cc1cc(OCC(=O)NC2CCN(Cc3ccccc3)CC2)c2c(C)cc(=O)oc2c1	4	1	19	0	.
Cc1c(NC(=O)Nc2cccc(Cl)c2Cl)c(=O)n(-c2ccccc2)n1C	-5	1	-2	9	.
CCc1[nH]nc2c1C1(CCN(C(=O)c3ccccc3)CC1)C(C#N)=C(N)O2	-3	67*	-1	0	29*
C=CCN1C(=O)[C@@H](CC(=O)NCCC(C)C)[C@]2(C(=O)OCC)CCCCC/C=C/12	2	.	.	.	.
Nn1c(SCC(=O)Nc2cccc3ccccc23)nnc1-c1cc(-c2ccc(Cl)cc2)n[nH]1	5	.	.	.	.
O=C1CC(O)(C(F)(F)F)Oc2c1ccc1ccccc21 (centres undefined)	-26	2	12	2	.
O=C(OCC(=O)N1CCCC1)c1cc(Cl)ccc1Cl	-18	-2	-5	16	.
O=C(CCl)Nc1cc(-c2ccccc2)nn1-c1ccccc1	-2	62*	0	2	40*
SMILES	CCHF vOTU inh	RecA intein inh	FBA Mtb inh	GDH-TPI counter	GFP chromophore
CC(C)(CN1CCCN(CC(C)(C)C(=O)O)C1=O)C(=O)O	-8	.	1	-8	.
O=C(O)/C=C/C(=O)Nc1ccc(C2(c3ccc(NC(=O)/C=C/C(=O)O)cc3)c3ccccc3-c3ccccc32)cc1	-1	71*	0	-7	27*
CC(=O)OCCN(C)c1cc(SC(C)C)c2nonc2c1[N+](=O)[O-]	4	34*	-12	11	>38
COC(=O)c1ccccc1NC(=O)c1nc(S(=O)(=O)Cc2ccccc2)ncc1Cl	13	2	-1	3	.
Cn1c(=O)c2cc(NC(=S)NC3CCCCC3)ccc2n1Cc1cccc(C(F)(F)F)c1	-13	.	16	2	.
Cc1[nH]nc2c1C1(CCC3(CC1)OCCO3)C(C#N)=C(N)O2	-14	74*	0	2	>38
Cc1ccc(S(=O)(=O)/N=C2\C=C(NS(=O)(=O)c3ccccc3)C(=O)c3ccccc32)c(C)c1	11	.	-1	6	.
CC(=O)Nc1ccc(S(=O)(=O)N(Cc2ccco2)Cc2cc3ccccc3[nH]c2=O)cc1	11	2	2	-4	.
O=C(Cc1cccs1)NC(Cc1c[nH]c2ccccc12)C(=O)O (centres undefined)	-2	0	-1	1	.
COc1ccc(NC(=O)C2CCCN(c3nn4c(=O)cc(C)nc4s3)C2)c(OC)c1 (centres undefined)	9	4	5	5	.
O=C1NCCCC2c3c(cc(Br)c(O)c3Br)OC12N1CCCCC1 (centres undefined)	9	38*	1	6	5.5*
Cc1nn(-c2ccccc2)c2c1C1(C(=O)N3c4c(cccc41)C(C)CC3(C)C)C(C#N)=C(N)O2 (centres undefined)	16	49*	-5	15	9.7*
CCCCn1c(N)c(N(CC(C)C)C(=O)c2cc(-c3ccncc3)nc3ccccc23)c(=O)[nH]c1=O	7	2	-1	2	.
CCOc1ccc(NC(=NCc2ccc3c(c2)OCO3)SC2CC(=O)N(c3ccc(OCC)cc3)C2=O)cc1 (centres undefined)	-9	1	-2	5	.
COc1ccc(N(C(=O)c2ccco2)S(=O)(=O)c2cccs2)cc1	5	33*	3	7	>38
OC(CNCCC1C=Nc2ccccc21)Cn1c2ccc(Cl)cc2c2cc(Cl)ccc21 (centres undefined)	8	48*	-1	4	37*
O=c1cc(C23CC4CC(CC(C4)C2)C3)[nH][nH]1	8	91*	-3	-1	10*
O=C(CCl)Nc1cccc(S(=O)(=O)N2CCCCCC2)c1	-2	44*	-1	8	33*
CCCCn1nnnc1C(c1ccccc1)N1CCN(c2ccc(C)cc2)CC1 (centres undefined)	1	.	.	.	.
COc1ccc(CCn2c(=N)c(S(=O)(=O)c3ccc(Cl)cc3)cc3c(=O)n4ccccc4nc32)cc1	15	1	0	2	.
O=C1NC(=O)C(=Cc2cc3c(cc2[N+](=O)[O-])OCO3)C(=O)N1	-6	39*	4	22	>38
Cc1cc(C)cc(N2CN=c3s/c(=C\c4ccco4)c(=O)n3C2)c1	-7	-2	0	28	.
COc1ccc(Br)cc1[C@H]1[C@H]2C=CC[C@@H](C)[C@@H]2C(=O)N1Cc1ccccc1	2	34*	-2	0	>38
COC(=O)c1c(NC(=O)/C=C/C(=O)O)sc(C)c1-c1ccc(C)c(C)c1	17	63*	0	21	38*
COCc1[nH]nc2c1C1(CCSCC1)C(C#N)=C(N)O2	9	74*	4	6	20*
SMILES	CCHF vOTU inh	RecA intein inh	FBA Mtb inh	GDH-TPI counter	GFP chromophore
O=C(Nc1ccc(S(=O)(=O)NCc2ccccc2)cc1)c1ccc(Br)o1	8	1	7	12	.
COc1ccc(Cn2c(C)nc3ccc([N+](=O)[O-])cc3c2=O)cc1	7	-2	1	9	.
Cn1cc(/C=C(\NC(=O)c2ccccc2Cl)C(=O)NCCN2CCOCC2)c2ccccc21	10	0	-4	25	.
Cc1[nH]nc2c1C(c1ccsc1)C(C#N)=C(N)O2 (centres undefined)	-8	83*	-2	6	39*
CC1=NN(c2ccc(C)cc2C)C(=O)C1C(c1ccccc1)C1C(=O)N(c2ccc(C)cc2C)N=C1C (centres undefined)	.	90*	-1	4	1.1*
Cc1ccc(CNC(=O)CNC(=O)[C@@H]2Cc3ccccc3CN2)cc1	7	1	-1	-4	.
